# Source: PubChem
# An excerpt weighted towards active compounds, which were near 13% of everything screened.
# USP30 inh = inhibitors of human USP30 deubiquitinase; Q70CQ3; purified USP30, Ub-rhodamine cleavage fluorescence; inhibition, % at 25 µM; hit rate 5.3% among 47,000; AID 1645860
# USP17 inh = inhibitors of human USP17 deubiquitinase; A8MUK1; purified USP17, Ub-rhodamine cleavage fluorescence, 3 h; inhibition, % at 50 µM; hit rate 6.5% among 47,000; AID 1645855
# USP10 block = human USP10 deubiquitinase inhibition; purified USP10, Ub-rhodamine fluorescence, 60 min; inhibition, % at 20 µM; hit rate 1.1% among 47,000
# USP28 block = blocks human USP28 ubiquitin-rhodamine cleavage; inhibition, % at 25 µM; AID 1645857; hit rate 3% among 47,000; purified USP28, Ub-rhodamine cleavage fluorescence, 30 min
# USP8 inh = human USP8 deubiquitinase inhibition. hit rate 4.2% among 47,000. purified USP8, Ub-rhodamine cleavage fluorescence, 30 min. inhibition, % at 20 µM. P40818
# OTUD3 inh = blocks human OTUD3 ubiquitin-rhodamine cleavage; hit rate 0.7% among 47,000; AID 1645858; inhibition, % at 25 µM; purified OTUD3, Ub-rhodamine fluorescence, 2 h
# Target sequence (Q5T2D3 whole entry, looked up): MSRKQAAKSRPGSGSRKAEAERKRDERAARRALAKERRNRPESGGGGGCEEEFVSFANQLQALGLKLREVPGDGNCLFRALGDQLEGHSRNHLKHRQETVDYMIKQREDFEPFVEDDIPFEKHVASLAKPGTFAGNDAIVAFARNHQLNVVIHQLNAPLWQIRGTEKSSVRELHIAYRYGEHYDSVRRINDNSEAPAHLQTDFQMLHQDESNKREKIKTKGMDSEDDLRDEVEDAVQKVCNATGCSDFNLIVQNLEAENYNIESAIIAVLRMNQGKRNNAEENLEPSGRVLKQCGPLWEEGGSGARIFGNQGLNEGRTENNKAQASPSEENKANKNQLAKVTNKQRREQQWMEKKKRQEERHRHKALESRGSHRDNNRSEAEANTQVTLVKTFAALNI
# Numbers without * were called inactive; x = no result shown. Cut-off read from the data, not from the text of the source: active = inhibition above about 30%; inactive = the rest.
SMILES,USP30 inh,USP17 inh,USP10 block,USP28 block,USP8 inh,OTUD3 inh
Cc1cccc(NC(=O)CC2C(=O)Nc3nc(-c4ccccc4)nn32)c1 (centres undefined),31*,16,9,14,19,13
N=C1c2ccccc2CN1c1ccc(OC(F)(F)F)cc1,-154,-32,-6,-32,-14,-34
CNc1nc(C2CCCCN2C(C)=O)nc2c1CN(Cc1ccc3ncccc3c1)CC2 (centres undefined),-136,-46,-8,-44,-5,-34
O=C1CC(C(=O)Nc2ccc(F)cc2)n2nc(SCc3ccccc3)nc2N1 (centres undefined),58*,2,9,28,12,13
CN1CCN(C(=O)c2ccc3nccnc3c2)CC1,x,-27,-4,x,-18,-1
COc1cccc(-n2c(=O)[nH]c3c(C(N)=O)nc(C4CCCCC4)nc32)c1,-202,-27,-8,-35,10,-36
Cc1cccc(C)c1OCC(=O)N(C)Cc1cc(=O)[nH]c2ccccc12,12,14,1,3,3,-3
COc1ccc(NC(=O)CSc2nnc(Cc3cccc4ccccc34)n2C)cc1,7,2,2,60*,-26,9
O=C(Cc1c[nH]c2ccccc12)N1CCc2c(nc(-c3ccccc3)[nH]c2=O)C1,-32,3,-4,-1,-6,-6
Cn1nc(C2CCN(C(=O)Cc3cccc(F)c3)CC2)c2nccnc21,-9,34*,-2,7,82*,-11
Cc1c(C(=O)N2CCN(C)CC2)cnn1-c1ccc(-c2nc(C3CC3)no2)cn1,-11,-8,-3,-8,-11,-6
O=C(Cc1ccc(-n2c(=O)c3ccccc3n(CC(=O)NCCC3=CCCCC3)c2=O)cc1)NCCc1ccccc1,-35,6,10,-24,-6,10
Cc1ccc(S(=O)(=O)N2CCN3C(=O)[C@@H](Cc4ccccc4)N(C)C(=O)[C@@H]3C2)cc1,31*,18,1,16,26,13
COc1ccc(CN2C[C@@H](N(C)C)[C@H](c3cn(C)c4ccccc34)C2)cc1CO,4,0,-2,10,-16,9
Cc1ccccc1NC(=O)C1CCCN(S(=O)(=O)Cc2ccc(F)cc2)C1 (centres undefined),24,10,10,0,8,6
CNc1nc2c(c(=O)n1-c1ccccc1)CN(C(=O)Nc1ccccc1)CC2,15,9,2,5,23,9
Cc1cc(NC(=O)Cn2c(=O)n(CCC(=O)N3CC=C(c4ccccc4)CC3)c(=O)c3ccccc32)n[nH]1,21,2,23,6,68*,5
COc1cc(NC(=O)c2cccnc2)ccc1NC(=O)c1cc2ccccc2o1,-54,39*,-3,-19,-1,-13
COc1ccc(NC(=O)C(=O)NCCN2CCN(C(=O)c3c(F)cccc3F)CC2)cc1,33*,6,0,12,5,12
Cc1n[nH]c(C)c1C(C)C(=O)Nc1ccc(Cl)cc1 (centres undefined),8,-9,2,-11,0,-4
CN1CCc2nc3ccccc3c(C(=O)OCc3ccc(C#N)cc3)c2C1,-170,29,-7,-30,-22,-47
Cc1ccc2cccc(OCc3nnc(SCC(=O)c4ccc(Cl)cc4)n3C)c2n1,39*,61*,13,6,33*,21
O=S1(=O)CCC(S(=O)(=O)Nc2ccc(OCc3ccc(Cl)cc3)cc2)C1 (centres undefined),19,35*,0,9,57*,6
O=C(c1ccc(Cn2c(=O)[nH]c3ccccc3c2=O)cc1)N1CCN(c2ccc(F)cc2)CC1,48*,10,8,18,1,11
CC12C(=O)N(c3ccccc3)C(=O)N1CCc1c2[nH]c2ccccc12 (centres undefined),-2,-11,7,-5,13,1
Cc1cccc(CNC(=O)c2ccc(-c3cncnc3)nc2)c1,-30,26,-1,-1,-4,-3
COc1cccc(NC(=O)Nc2ccccc2SCc2cc(=O)n3oc(C)cc3n2)c1,-3,0,2,5,-3,2
CNc1nc2c(c(=O)n1Cc1ccccc1)CN(C(=O)Nc1ccccc1)CC2,3,0,-4,10,2,10
CN(c1cccc(Cl)c1)S(=O)(=O)c1cccc(C(=O)OCC(=O)N(Cc2ccccc2)C(C)(C)C)c1,6,0,2,5,2,2
Cn1c(CNc2ccc(F)cc2)nnc1SCC(=O)Nc1cccc2ccccc12,21,1,1,29,12,1
